# A selection: hits, their analogues and other compounds. The true share with any hit is near 4.8%.
# DAX1 inh-1 = DAX1 (NR0B1) inhibitors on StAR promoter, primary screen, cell-based, luminescence, SF-1 (NR5A1), full-length DAX-1; inhibition, % at 6.8 µM; hit rate 1.1% among 370,000; AID 652010, 2013; HEK293T StAR-luciferase reporter, SF-1/DAX-1 repression relief;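 active = inhibition above the mean over all tested compounds plus 3 SD, cut at about 3.6% in these data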;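 also: 0% = DAX-1 cells with DMSO and 100% = cells lacking DAX-1 with DMSO; higher inhibition means more luminescence from relief of DAX-1 repression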
# SMARCA2 act = SMARCA2 (BRM) function activators, primary screen, cell-based, luminescence, high throughput. MG213 cells, MMTV-luciferase reporter, dexamethasone, overnight. hit rate 1% among 370,000. activation, % at 9.1 µM; in the data active = activation above about 7.8%;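 also: 0% = vehicle wells and 100% = reference activator wells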
# hcDAF-12 act = H. contortus DAF-12 nuclear receptor activators, primary screen, cell-based, luminescence, HEK293, lit1-tk-luc reporter | HEK293 hcDAF-12 lit1-tk-luc reporter; 0% DMSO, 100% Δ7-dafachronic acid | activation, % at 6.8 µM | hit rate 1.4% among 370,000 | AID 652067, 2013;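 active = activation above the mean of all tested compounds plus 3 SD, cut at about 5.5% in these data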;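 also: 100% = response to 3 µM Δ7-dafachronic acid high control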
# DAX1 inh-2 = DAX1 (NR0B1) inhibitors, primary screen, cell-based, HEK293, Gal4-DAX1, luciferase luminescence; HEK293 Gal4-DAX1 luciferase reporter; AID 504766, 2011; hit rate 0.99% among 340,000; inhibition, % at 6.75 µM; Nuclear receptor subfamily 0 group B member 1 (Homo sapiens), P51843;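 active = inhibition above the mean over all tested compounds plus 3 SD, cut at about 4.2% in these data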;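 also: 0% = DAX1-transfected cells with DMSO and 100% = empty-vector control cells with DMSO; inhibition shows as a rise in luminescence from relieved DAX1 repression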
# hgDAF-12 ag = H. glycines DAF-12 receptor agonists, primary screen, cell-based, luminescence, HEK293, GAL4 fusion, UAS-luciferase; AID 687014, 2013; hit rate 1.8% among 370,000; HEK293 GAL4-hgDAF12 UAS-luciferase reporter, agonist luminescence; normalized to butyrate control; activation, % at 6.8 µM; Nuclear hormone receptor DAF-12 (Heterodera glycines), GAL4 fusion;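 active = activation above a cutoff set at the mean of all screened compounds plus 3 SD, cut at about 10% in these data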;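 also: 0% = DMSO wells and 100% = sodium butyrate wells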
# ssDAF12 agonist = S. stercoralis DAF-12 nuclear receptor activators, primary screen, cell-based, luminescence, HEK293, GRIP1 co-expression, lit1-tk-luc | Nuclear hormone receptor DAF-12 (Strongyloides stercoralis) | HEK293 ssDAF-12/GRIP1 lit1-tk-luc reporter; % of 3 µM dafachronic acid response | activation, % at 6.8 µM | hit rate 1% among 370,000 | AID 652126, 2013;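 active = activation above the mean over all tested compounds plus 3 SD, cut at about 0.9% in these data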;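 also: 0% = DMSO-only wells and 100% = 3 µM delta7-dafachronic acid wells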
# DAX1 conf = DAX1 (NR0B1) inhibitors relieving SF-1 repression, confirmation, cell-based, luminescence, HEK293T, full-length DAX-1, SF-1 activated StAR promoter | shares compounds with DAX1 inh-1 | HEK293T StAR-promoter luciferase reporter, SF-1/DAX-1 repression | inhibition, % at 6.8 µM | hit rate 87% among 2,400 | AID 652134, 2013;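 active = inhibition above the average of every tested compound plus 3 SD, cut at about 3.8% in these data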;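 also: 0% = DAX-1 cells with DMSO and 100% = no DAX-1 control cells with DMSO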
# Target sequence (P51843 whole entry, looked up): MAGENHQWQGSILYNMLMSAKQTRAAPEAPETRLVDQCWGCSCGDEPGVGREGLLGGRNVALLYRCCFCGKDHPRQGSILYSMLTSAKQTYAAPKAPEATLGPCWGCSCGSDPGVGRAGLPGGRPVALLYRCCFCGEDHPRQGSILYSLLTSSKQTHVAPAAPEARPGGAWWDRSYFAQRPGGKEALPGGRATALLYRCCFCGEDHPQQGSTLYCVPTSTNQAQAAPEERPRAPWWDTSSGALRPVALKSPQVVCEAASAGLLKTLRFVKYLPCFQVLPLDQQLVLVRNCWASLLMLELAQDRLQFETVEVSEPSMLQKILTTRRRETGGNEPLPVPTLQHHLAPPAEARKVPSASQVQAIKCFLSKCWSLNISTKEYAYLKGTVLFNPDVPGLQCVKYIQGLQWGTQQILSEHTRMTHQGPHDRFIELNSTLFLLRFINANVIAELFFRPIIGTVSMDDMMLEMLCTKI
# SF1 AF2mut Luc = StAR reporter signal changes without DAX1, counter-screen for DAX1 inhibitor project, cell-based, luminescence, AF-2 mutant SF-1, transactivation; shares compounds with DAX1 inh-1; HEK293 StAR-luciferase, SF-1 AF2 mutant; inhibition, % at 6.8 µM; hit rate 78% among 2,400;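 active = inhibition above the mean of all tested compounds plus 3 SD, cut at about 3% in these data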;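 also: 0% = DAX-1 transfected cells with DMSO and 100% = cells without DAX-1 with DMSO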
# * marks the source's active call; other numbers are inactive results; · = no result shown.
SMILES,DAX1 inh-1,SMARCA2 act,hcDAF-12 act,DAX1 inh-2,hgDAF-12 ag,ssDAF12 agonist,DAX1 conf,SF1 AF2mut Luc
Cc1nc2ccc(NC(=O)c3c(Cl)cccc3Cl)cc2c(=O)[nH]1,-0.4,6.5,-0.3,·,0.7,-1.2,·,·
CN1CCN(c2ccc(NC(=O)c3ccc(Br)o3)cc2)CC1,6.2*,5.2,3.5,1.1,12.1*,0.5,8.3*,6.1*
C[C@H](NS(=O)(=O)c1ccc(Cl)cc1)C(=O)OCC(=O)Nc1cc(S(=O)(=O)N2CCOCC2)ccc1Cl,7.7*,-1.0,-0.2,-0.3,0.7,-0.7,0.5,0.3
Cn1c(=O)c2[nH]c(SCC(=O)NCCc3ccc(F)cc3)nc2n(C)c1=O,0.1,-5.1,-0.4,·,-1.4,-0.4,·,·
CCC1(CC)NC(=O)N(CC(=O)NCc2ccc3c(c2)OCO3)C1=O,0.6,-2.0,-1.9,0.4,1.3,-0.2,·,·
O=S1(=O)N[C@H](Cc2ccccc2)COc2cc(N3CCOCC3)ccc21,0.8,-2.0,4.7,·,3.7,-1.4,·,·
C=C1CCCC2OC(CC3=CC4/C(C)=C/CC(C)CC(/C=C(\C)C(O)C5CC(O)C(O)C(CCC(O)/C=C/C(C)=C/CCC6=NCCC(C3)C64C)O5)OC(=O)CC3OC(C(O)C1)C(O)C3O)CC(O)C2O (configuration not stated),7.9*,1.2,5.8*,·,-0.5,0.2,11.4*,-2.6
CC1CCN(CCCNC(=O)CCc2nnc3n(CCc4ccccc4)c(=O)c4ccccc4n23)CC1,5.7*,1.9,1.3,-0.1,-2.6,-1.4,-1.5,-0.2
O=C(CNC(=O)c1cccs1)c1ccc(F)cc1,4.7*,7.8,4.9,1.0,13.2*,-0.5,16.3*,6.9*
NC(=O)NN=C1CCC(O)CC1CC(=O)O (configuration not stated),-0.3,3.0,0.4,·,5.0,-0.8,·,·
CS(=O)(=O)N1CCCCC1c1cc(C(=O)Nc2ccccc2)no1 (configuration not stated),6.7*,3.4,2.4,·,11.2*,-0.5,7.9*,7.0*
COc1ccc2nc(N3CCN(C(=O)C4COc5ccccc5O4)CC3)sc2c1 (configuration not stated),7.1*,1.8,2.5,0.1,10.3,-0.6,10.9*,5.5*
CCOc1ccc(NC(=S)N(CCc2c(C)[nH]c3ccc(C)cc23)Cc2cccnc2)cc1,0.0,-2.9,0.0,-0.4,2.3,-1.4,·,·
CCOC(=O)C1C[C@@H](O)C=CC1=O (some centres not stated),·,·,-1.3,·,1.8,-1.4,·,·
O=C(Nc1ccc(CSc2ccccc2)cc1)c1ccco1,5.5*,3.6,2.8,2.2,12.7*,0.0,8.4*,5.5*
Oc1ccc(Nc2nc(-c3cccnc3)cs2)cc1,·,·,·,-0.3,·,·,·,·
Cc1ccc2nc(SCC(=O)c3ccccc3)nc(=O)n2c1,8.3*,7.3,3.9,2.5,12.3*,0.1,9.2*,5.3*
CC(C)CN1C(=O)[C@@]2(CC(=O)N(C)C2c2ccccc2)c2cc(-n3cc(CCc4ccccc4)nn3)ccc21 (some centres not stated),1.6,-5.3,-2.9,·,0.3,-1.2,·,·
Oc1c(Cl)cccc1C=Nc1cc(C(F)(F)F)ccc1N1CCCC1,-0.3,2.0,1.5,0.3,0.0,-0.7,·,·
COc1cc(OC)c(NC(=O)C(Sc2nc(C)cc(C)c2C#N)c2ccccc2)cc1Cl (configuration not stated),1.1,-0.5,0.6,·,-0.2,-0.9,·,·
C=CCNC(=O)N1CCN(Cc2nc3ccccc3c(=O)[nH]2)CC1,0.3,-2.3,0.0,·,1.9,-1.1,·,·
O=C(O)c1ccc(-n2cc(C(=O)c3ccccc3O)cn2)cc1,0.6,-0.9,1.7,0.2,2.3,-0.5,·,·
O=C(N/N=C/c1ccoc1)c1ccccc1F,5.3*,5.0,2.4,0.6,4.4,-0.4,3.7*,3.3*
N/C(=N\OC(=O)c1ccc(Cl)cc1)c1ccn[nH]1,14.9*,1.9,4.8,-1.3,9.7,0.2,12.6*,7.8*
O=C(CSc1ccccn1)Nc1ccc2c(c1)CCC2,5.0*,5.6,-0.3,2.8,5.7,0.0,7.2*,5.5*
SMILES,DAX1 inh-1,SMARCA2 act,hcDAF-12 act,DAX1 inh-2,hgDAF-12 ag,ssDAF12 agonist,DAX1 conf,SF1 AF2mut Luc
C[C@H]1[C@@H](OC(=O)Nc2ccc(C#N)cc2)CC[C@@]23CCCN2C(=O)CCC[C@@H]13,·,·,-3.7,·,-1.5,-1.5,·,·
COC(=O)C1CCN(C(=O)COC(=O)/C=C/c2ccc(O)c(OC)c2)CC1,8.5*,0.3,1.0,0.5,-2.4,-0.5,-0.3,-0.8
O=C(O)c1cc(N/N=C/c2ccc3c(c2)OCO3)ccc1Cl,6.7*,0.4,6.0*,-1.6,10.3,-0.6,6.3*,3.1*
O=C(COC(=O)c1ccc(O)cc1O)Nc1ccc(Cl)cn1,-0.9,-1.1,-1.3,0.6,4.2,-1.0,·,·
Cc1cc(F)ccc1-c1cc(C(=O)Nc2ccc(F)cc2)[nH]n1,9.6*,1.4,1.8,·,11.8*,0.0,11.1*,5.6*
CC(=O)Nc1ccc(-c2ccnc3c2CC(C(=O)NCc2ccco2)O3)cc1 (configuration not stated),4.7*,-2.7,4.5,·,-1.5,0.5,11.5*,-6.1
O=C(NC1CCCC1)c1cc2cc(Br)ccc2o1,7.0*,5.0,1.6,2.5,10.2,-0.6,7.8*,4.1*
COC(=O)c1ccc(OCCOc2ccc(C(=O)OC)cc2)cc1,0.2,1.5,-0.7,0.1,-0.8,-0.8,·,·
Cc1ccc(N=C2NC(=O)CC(C(=O)Nc3ccc4c(c3)OCO4)S2)cc1 (configuration not stated),-1.0,1.8,0.1,-0.4,3.1,-1.0,·,·
O=C(Cc1cccs1)NNC(=O)c1ccc(F)cc1,-0.1,-0.7,-0.8,1.4,-3.1,-1.9,·,·
Cc1cccc(C)c1OCc1cc(C(=O)N2CCC(C3CCCCC3)C2)no1 (configuration not stated),4.7*,3.9,1.0,1.6,10.1,0.5,5.0*,4.0*
